For experiment [1], the target named is T1, Serine/threonine-protein kinase Nek9 (Homo sapiens) (UniProt Q8TD19).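 Note: each value is a mean percent inhibition of NEK9.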
T1 sequence (whole entry): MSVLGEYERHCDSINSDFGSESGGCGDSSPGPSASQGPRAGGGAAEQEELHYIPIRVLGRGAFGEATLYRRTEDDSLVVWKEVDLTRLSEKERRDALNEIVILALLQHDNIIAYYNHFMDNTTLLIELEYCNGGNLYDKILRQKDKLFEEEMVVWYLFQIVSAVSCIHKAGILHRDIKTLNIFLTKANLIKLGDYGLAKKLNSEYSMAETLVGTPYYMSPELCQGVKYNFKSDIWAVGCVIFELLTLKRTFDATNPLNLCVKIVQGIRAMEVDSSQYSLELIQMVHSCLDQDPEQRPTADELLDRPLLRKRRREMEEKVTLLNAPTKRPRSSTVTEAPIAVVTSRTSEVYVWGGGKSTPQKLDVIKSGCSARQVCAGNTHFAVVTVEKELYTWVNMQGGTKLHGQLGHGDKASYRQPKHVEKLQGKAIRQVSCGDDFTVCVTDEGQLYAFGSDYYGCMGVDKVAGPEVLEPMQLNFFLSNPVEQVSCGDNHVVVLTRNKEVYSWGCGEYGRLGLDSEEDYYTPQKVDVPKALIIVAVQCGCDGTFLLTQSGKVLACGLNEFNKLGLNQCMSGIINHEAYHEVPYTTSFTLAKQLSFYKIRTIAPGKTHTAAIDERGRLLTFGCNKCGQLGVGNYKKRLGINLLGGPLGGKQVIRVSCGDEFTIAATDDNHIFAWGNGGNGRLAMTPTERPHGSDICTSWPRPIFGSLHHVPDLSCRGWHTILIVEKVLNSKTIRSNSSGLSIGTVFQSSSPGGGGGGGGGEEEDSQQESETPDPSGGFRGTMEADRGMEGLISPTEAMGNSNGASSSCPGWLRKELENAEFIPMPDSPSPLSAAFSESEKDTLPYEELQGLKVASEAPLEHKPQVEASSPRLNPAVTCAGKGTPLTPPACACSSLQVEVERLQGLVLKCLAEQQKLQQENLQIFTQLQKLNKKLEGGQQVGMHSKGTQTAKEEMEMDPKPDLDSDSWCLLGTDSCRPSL
The following applies: at 1 µM.

Experiment [2] addresses Serine/threonine-protein kinase PLK1 (Homo sapiens) (UniProt P53350). The following applies: at 0.1 µM.
Experiment [3] shares this target. Conditions: at 1 µM.
The target in experiment [4] is T2, Dual specificity protein kinase TTK (Homo sapiens) (UniProt P33981).
T2 sequence (whole entry): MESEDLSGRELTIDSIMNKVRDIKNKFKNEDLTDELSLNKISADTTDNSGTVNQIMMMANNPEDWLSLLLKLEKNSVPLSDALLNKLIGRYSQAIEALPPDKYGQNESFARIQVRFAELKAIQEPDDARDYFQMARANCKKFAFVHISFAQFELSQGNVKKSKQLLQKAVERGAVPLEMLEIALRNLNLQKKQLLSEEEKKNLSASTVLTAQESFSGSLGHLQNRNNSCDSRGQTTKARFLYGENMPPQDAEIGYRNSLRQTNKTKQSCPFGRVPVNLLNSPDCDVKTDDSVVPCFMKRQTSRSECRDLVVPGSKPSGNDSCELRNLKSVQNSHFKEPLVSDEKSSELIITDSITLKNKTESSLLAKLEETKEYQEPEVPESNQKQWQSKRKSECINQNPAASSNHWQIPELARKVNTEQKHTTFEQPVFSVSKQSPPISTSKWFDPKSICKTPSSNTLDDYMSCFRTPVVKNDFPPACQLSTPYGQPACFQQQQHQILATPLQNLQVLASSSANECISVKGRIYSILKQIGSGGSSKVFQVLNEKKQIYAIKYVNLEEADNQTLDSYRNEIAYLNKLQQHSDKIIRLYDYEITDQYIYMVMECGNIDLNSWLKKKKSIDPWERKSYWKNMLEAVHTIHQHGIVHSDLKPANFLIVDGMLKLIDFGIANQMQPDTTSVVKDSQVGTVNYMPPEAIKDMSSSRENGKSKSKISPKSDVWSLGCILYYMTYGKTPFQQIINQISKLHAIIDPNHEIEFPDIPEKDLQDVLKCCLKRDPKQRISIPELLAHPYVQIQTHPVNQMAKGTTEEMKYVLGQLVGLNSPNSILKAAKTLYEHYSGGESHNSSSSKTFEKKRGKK
The following applies: at 0.1 µM.

The test system of experiment [5] is T3, Receptor-type tyrosine-protein kinase FLT3 (Homo sapiens), P36888 [D835Y].
T3 sequence (whole entry): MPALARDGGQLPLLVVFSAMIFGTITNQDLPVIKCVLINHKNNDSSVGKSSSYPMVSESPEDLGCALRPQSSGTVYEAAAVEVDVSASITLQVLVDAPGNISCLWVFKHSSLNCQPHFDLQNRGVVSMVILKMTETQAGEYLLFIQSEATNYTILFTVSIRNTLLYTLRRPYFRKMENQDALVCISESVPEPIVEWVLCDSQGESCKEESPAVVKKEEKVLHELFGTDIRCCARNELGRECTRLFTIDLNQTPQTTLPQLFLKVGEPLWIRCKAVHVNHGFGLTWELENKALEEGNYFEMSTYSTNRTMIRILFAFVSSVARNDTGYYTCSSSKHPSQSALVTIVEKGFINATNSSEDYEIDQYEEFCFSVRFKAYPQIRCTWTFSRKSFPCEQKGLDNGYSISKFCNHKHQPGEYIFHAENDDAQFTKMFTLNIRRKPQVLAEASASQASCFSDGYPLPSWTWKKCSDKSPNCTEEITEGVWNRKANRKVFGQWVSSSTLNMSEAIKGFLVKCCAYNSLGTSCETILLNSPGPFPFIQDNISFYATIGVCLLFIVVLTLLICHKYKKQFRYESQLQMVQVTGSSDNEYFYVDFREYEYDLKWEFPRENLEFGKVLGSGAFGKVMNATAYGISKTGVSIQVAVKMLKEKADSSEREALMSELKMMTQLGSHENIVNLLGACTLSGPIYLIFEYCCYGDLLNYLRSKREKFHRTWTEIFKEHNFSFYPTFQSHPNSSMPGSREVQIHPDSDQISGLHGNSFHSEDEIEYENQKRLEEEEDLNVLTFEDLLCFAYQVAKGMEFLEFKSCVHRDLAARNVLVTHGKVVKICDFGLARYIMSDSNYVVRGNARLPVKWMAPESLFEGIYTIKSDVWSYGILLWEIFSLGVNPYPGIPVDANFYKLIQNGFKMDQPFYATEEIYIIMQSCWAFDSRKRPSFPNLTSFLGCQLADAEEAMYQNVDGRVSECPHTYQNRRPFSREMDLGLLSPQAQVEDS
Conditions: at 1 µM.

The target of experiment [6] is Vascular endothelial growth factor receptor 3 (Homo sapiens) (UniProt P35916). The following applies: at 0.1 µM.
For experiment [7] the target is unchanged. The following applies: at 1 µM.
In experiment [8] the target is Tyrosine-protein kinase Fyn (Homo sapiens) (UniProt P06241). Conditions: at 0.1 µM.
Experiment [9] shares this target. The following applies: at 1 µM.
Experiment [10] concerns the target Tyrosine-protein kinase HCK (Homo sapiens) (UniProt P08631). Conditions: at 0.1 µM.
The target is the same in experiment [11]. Conditions: at 1 µM.
In experiment [12] the target is Insulin-like growth factor 1 receptor (Homo sapiens) (UniProt P08069). The following applies: at 1 µM.
The target in experiment [13] is Insulin receptor (Homo sapiens) (UniProt P06213). Conditions: at 0.1 µM.
Experiment [14] shares this target. The following applies: at 1 µM.
In experiment [15] the target is Insulin receptor-related protein (Homo sapiens) (UniProt P14616). Conditions: at 0.1 µM.
Experiment [16] shares this target. The following applies: at 1 µM.
The target in experiment [17] is T4, Tyrosine-protein kinase ITK/TSK (Homo sapiens) (UniProt Q08881).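 Note: mean percent inhibition of ITK from the GSK PKIS screen.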
T4 sequence (whole entry): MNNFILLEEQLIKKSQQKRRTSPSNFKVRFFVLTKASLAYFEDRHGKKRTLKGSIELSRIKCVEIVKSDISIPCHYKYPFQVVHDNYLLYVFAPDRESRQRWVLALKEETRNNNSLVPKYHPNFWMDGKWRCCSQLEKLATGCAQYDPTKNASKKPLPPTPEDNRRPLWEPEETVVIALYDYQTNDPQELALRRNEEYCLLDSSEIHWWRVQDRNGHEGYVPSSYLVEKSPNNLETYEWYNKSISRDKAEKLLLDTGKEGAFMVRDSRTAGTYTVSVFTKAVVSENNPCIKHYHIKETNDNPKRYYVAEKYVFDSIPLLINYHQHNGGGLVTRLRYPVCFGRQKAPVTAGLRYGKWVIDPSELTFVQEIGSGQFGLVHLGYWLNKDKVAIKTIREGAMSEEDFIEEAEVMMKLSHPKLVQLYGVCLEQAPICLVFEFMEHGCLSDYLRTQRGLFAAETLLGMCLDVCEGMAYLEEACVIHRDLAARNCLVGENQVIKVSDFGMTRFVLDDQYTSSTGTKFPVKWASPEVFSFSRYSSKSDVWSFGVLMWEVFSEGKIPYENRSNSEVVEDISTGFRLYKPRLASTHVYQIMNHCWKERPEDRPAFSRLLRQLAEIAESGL
Conditions: at 0.1 µM.

Experiment [18] deals with Macrophage colony-stimulating factor 1 receptor (Homo sapiens) (UniProt P07333). The following applies: at 0.1 µM.
Experiment [19] shares this target. The following applies: at 1 µM.
For experiment [20], the target named is Insulin-like growth factor 1 receptor (Homo sapiens) (UniProt P08069). Conditions: at 0.1 µM.

The text below walks through data of ChEMBL document CHEMBL1961873, “Compounds: GSK PKIS; Assays: Nanosyn kinase panel” (2012).

Chain of Insulin receptor-related protein (Homo sapiens) (P14616 27-742 limits assumed): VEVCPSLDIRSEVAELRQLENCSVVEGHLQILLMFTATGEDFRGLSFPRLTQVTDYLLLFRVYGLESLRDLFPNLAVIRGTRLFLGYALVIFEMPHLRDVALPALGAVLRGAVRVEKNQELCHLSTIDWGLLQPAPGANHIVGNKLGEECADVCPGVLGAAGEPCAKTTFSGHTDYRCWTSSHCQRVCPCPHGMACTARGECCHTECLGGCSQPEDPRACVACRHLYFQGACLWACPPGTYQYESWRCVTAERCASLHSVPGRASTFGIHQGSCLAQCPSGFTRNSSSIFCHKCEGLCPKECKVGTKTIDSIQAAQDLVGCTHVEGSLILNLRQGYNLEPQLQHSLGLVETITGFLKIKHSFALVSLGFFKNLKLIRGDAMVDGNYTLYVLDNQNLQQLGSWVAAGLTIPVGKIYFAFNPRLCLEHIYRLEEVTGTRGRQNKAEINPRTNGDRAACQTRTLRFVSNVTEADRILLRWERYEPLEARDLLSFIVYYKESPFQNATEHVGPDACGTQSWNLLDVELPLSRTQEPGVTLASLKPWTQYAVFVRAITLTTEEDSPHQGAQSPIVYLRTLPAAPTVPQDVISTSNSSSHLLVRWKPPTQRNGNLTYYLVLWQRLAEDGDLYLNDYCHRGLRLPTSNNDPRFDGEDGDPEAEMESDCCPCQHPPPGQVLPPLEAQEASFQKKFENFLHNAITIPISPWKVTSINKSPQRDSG
Chain of Insulin receptor-related protein (Homo sapiens) (P14616 747-1297 limits assumed): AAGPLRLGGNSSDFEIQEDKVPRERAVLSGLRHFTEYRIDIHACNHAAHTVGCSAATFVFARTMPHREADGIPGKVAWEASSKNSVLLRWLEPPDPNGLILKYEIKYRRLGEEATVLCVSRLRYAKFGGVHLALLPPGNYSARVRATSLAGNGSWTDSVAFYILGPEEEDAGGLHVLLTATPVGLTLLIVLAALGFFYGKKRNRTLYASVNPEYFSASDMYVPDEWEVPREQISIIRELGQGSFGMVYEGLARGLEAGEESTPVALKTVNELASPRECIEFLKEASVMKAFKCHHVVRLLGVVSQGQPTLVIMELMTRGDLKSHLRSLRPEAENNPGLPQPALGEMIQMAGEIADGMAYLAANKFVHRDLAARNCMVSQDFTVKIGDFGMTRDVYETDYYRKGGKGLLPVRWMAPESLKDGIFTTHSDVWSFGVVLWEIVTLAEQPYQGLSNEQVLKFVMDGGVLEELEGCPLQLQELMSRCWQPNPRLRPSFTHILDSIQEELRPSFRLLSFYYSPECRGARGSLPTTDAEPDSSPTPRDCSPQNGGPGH
Chain of Serine/threonine-protein kinase PLK1 (Homo sapiens) (P53350 whole entry): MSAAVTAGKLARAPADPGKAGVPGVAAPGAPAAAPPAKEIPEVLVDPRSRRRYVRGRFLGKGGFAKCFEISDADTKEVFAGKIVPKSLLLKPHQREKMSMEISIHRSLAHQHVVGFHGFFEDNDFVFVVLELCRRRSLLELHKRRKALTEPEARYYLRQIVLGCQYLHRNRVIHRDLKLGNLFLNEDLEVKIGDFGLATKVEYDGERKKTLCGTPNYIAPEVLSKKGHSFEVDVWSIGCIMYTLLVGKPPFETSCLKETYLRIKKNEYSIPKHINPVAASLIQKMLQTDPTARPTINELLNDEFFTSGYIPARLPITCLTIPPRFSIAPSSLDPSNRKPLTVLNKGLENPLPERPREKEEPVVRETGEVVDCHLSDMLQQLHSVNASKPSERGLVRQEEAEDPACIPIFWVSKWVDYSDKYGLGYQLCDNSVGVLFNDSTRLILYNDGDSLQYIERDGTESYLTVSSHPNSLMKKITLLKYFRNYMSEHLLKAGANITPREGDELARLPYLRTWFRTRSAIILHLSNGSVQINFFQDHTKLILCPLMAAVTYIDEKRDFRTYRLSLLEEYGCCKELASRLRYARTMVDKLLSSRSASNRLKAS
Chain of Insulin-like growth factor 1 receptor (Homo sapiens) (P08069 31-736 limits assumed): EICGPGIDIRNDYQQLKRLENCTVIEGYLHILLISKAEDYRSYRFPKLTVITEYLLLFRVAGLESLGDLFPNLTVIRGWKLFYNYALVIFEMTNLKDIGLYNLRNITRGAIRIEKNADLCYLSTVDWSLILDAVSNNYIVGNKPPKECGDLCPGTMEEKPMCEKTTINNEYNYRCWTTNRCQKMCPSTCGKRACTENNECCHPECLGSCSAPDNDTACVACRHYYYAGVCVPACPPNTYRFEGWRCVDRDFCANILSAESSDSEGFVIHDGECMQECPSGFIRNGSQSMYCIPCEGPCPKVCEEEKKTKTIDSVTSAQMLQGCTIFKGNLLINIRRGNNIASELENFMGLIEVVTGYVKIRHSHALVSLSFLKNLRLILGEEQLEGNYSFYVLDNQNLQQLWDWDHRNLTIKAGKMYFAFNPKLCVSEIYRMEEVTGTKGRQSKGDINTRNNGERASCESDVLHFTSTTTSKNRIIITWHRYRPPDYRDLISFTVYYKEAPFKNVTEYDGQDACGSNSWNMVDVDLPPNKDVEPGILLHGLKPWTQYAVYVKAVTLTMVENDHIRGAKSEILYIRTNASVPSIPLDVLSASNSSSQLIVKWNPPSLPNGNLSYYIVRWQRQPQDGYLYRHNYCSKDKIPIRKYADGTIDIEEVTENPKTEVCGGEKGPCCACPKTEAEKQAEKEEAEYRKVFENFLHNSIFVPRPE
Chain of Insulin-like growth factor 1 receptor (Homo sapiens) (P08069 741-1367 limits assumed): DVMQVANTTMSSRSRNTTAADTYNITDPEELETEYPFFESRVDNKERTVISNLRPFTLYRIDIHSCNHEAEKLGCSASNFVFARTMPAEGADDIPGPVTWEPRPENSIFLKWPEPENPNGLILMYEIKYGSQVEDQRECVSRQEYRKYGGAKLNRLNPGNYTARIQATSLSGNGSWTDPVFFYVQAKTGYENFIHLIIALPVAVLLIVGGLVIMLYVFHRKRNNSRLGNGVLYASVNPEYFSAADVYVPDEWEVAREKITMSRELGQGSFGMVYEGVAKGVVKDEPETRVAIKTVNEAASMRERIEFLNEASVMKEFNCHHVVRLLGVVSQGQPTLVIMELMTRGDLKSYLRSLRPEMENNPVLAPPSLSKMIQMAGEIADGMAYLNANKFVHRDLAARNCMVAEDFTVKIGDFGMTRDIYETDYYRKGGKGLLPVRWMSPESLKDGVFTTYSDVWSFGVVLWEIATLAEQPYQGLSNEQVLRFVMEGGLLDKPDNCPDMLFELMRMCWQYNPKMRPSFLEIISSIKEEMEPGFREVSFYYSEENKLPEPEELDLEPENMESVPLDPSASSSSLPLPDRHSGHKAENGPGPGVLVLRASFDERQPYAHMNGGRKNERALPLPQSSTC
Chain of Tyrosine-protein kinase Fyn (Homo sapiens) (P06241 2-537 limits assumed): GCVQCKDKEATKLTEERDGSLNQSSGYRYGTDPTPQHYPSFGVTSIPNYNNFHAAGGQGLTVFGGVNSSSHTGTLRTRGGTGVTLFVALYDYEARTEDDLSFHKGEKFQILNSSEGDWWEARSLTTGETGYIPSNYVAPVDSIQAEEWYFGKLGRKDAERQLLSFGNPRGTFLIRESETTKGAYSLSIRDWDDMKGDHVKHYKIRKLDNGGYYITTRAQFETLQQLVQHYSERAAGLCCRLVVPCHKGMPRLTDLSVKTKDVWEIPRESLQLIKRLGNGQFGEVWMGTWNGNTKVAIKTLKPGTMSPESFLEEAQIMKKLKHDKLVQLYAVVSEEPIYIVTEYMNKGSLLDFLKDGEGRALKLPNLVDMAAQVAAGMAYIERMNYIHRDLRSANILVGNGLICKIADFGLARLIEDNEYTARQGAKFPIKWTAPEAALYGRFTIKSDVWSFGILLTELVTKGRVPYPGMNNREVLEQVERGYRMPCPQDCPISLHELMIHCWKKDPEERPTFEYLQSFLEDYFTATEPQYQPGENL
Chain of Tyrosine-protein kinase HCK (Homo sapiens) (P08631 2-526 limits assumed): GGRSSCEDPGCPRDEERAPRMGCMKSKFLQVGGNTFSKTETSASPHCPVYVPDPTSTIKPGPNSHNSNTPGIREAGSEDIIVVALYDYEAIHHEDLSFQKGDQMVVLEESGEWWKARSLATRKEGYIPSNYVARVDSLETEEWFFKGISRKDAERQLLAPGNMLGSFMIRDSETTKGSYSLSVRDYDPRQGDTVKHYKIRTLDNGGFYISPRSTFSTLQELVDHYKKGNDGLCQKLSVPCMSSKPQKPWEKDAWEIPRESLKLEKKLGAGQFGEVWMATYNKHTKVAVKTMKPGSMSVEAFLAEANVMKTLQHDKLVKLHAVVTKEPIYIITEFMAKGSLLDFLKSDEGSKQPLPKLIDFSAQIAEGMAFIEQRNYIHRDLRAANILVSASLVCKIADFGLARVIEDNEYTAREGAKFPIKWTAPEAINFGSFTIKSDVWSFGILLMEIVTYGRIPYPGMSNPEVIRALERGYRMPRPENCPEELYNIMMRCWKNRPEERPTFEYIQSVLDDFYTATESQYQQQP

As a reminder, the inhibition is the relative decrease from the control value, in per cent. Take `COc1cc2ncn(-c3cc(OCc4ccccc4C(F)(F)F)c(C(N)=O)s3)c2cc1OC`: the inhibition was found to be 58.7% in experiment [1]; 93.4% in experiment [2]; 96.3% in experiment [3]; 7.82% in experiment [4]; 14.5% in experiment [5]; 6.89% in experiment [6]. Besides, the inhibition in experiment [7] was 53.1%; in [8], -0.99%; in experiment [9], 9.2%; in experiment [10], 8.32%; in experiment [11], 29.2%; in experiment [12], -2.72%. In addition, the inhibition in experiment [13] is -1.5%; in experiment [14], 2.13%; in experiment [15], 4.32%; in [16], 3.34%; in experiment [17], -3.84%.

As for `CC1=C(C(=O)Nc2ccc3[nH]ncc3c2)C(c2ccc(Cl)c(Cl)c2)CC(=O)N1` (stereo unspecified), the inhibition was 3.13% in experiment [1]; 2.57% in experiment [2]; 1.43% in experiment [3]; 2.15% in experiment [4]; 0.84% in experiment [5]; -2.61% in [6]. The inhibition was 1% in experiment [7]; -0.52% in experiment [18]; 1.97% in experiment [19]; 1.91% in experiment [8]; 2.37% in experiment [9]; 6.21% in experiment [10]. In addition, the inhibition in experiment [11] is 7.31%; in experiment [20], -0.16%; in experiment [12], 1.11%; in experiment [13], 1.45%; in experiment [14], 1.96%; in [15], 0.58%. Also, the inhibition was 1.03% in [16] and 1.18% in experiment [17].

Take `NS(=O)(=O)c1ccc(N/N=C2\C(=O)Nc3ccc(C(=O)NCCc4c[nH]cn4)cc32)cc1`: the inhibition was found to be 10.4% in experiment [1]; 5.66% in experiment [2]; 10.8% in experiment [3]; 37.9% in experiment [4]; 48% in experiment [5]; 6.93% in experiment [6]. Moreover, the inhibition was determined as 26.4% in experiment [7]; 15.4% in [19]; 3.46% in [8]; 17.2% in experiment [9]; 9.6% in experiment [10]; 25% in experiment [11]. The inhibition in [20] worked out at 5.24%; in experiment [12], 17.3%; in [13], 6.5%; in experiment [14], 32%; in experiment [15], 6.49%; in experiment [16], 2.5%. Also, the inhibition in experiment [17] was found to be 1.78%.

`CCn1c(-c2nonc2N)nc2cncc(C(=O)N3CC[C@H](N)C3)c21`: the inhibition in experiment [1] was 19.1%; in experiment [2], 4.34%; in experiment [3] it was 8.01%; in [4] it was 16%; in experiment [5] it was -5.46%; in experiment [6] it was 5.85%. The inhibition in experiment [7] came out at 7.41%; in [18], 1.27%; in experiment [19] it was 3.01%; in experiment [8] it was 3.5%; in experiment [9] it was 2.85%; in experiment [10], 6.43%. Also, the inhibition is 9.69% in experiment [11]; 4.59% in experiment [20]; 6% in experiment [12]; 4.27% in experiment [13]; 6.06% in experiment [14]; 0.81% in experiment [15]. Also, the values for the inhibition in experiment [16] and in experiment [17] were 1.96% and 0.55%, respectively.
